Measured values: PubChem BioAssay
“And” between values parts separate entries of the source, which are not always exact repeats. Equal values may be shown once. The source made the active and inactive calls. No rule for the calls is given here.

test system: Aerobactin synthetase IucA (Klebsiella pneumoniae hvKP1); assay: IucA enzyme inhibition, primary screen, biochemical, Spectrum library (AID 1346200); conditions: malachite green pyrophosphate, A620, at 8 µM, hits give low values;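 also: 100% = wells without compound and 0% = wells lacking enzyme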

**Q.** For `O=C(O)c1cc(=O)c2cccc(O)c2[nH]1`, which activity remaining is on record?
**A.** 97.3% (inactive)

**Q.** How did the activity remaining turn out when `C[C@H]1[C@H](NC(=O)/C(=N/OC(C)(C)C(=O)O)c2csc(N)n2)C(=O)N1S(=O)(=O)O` (stereo in doubt) was run?
**A.** 113% (inactive)

**Q.** With `C#CCCCCCCCCCCCC(=O)CC(O)COC(C)=O` (centres undefined) as the compound, how does the activity remaining read?
**A.** 122% (inactive)

**Q.** For `CC(C)(O)[C@@H]1Cc2cc3ccc(=O)oc3cc2O1`, which activity remaining is on record?
**A.** 113% (inactive)

**Q.** How did the activity remaining turn out when `Cn1c(=O)c2c(ncn2CC(O)CO)n(C)c1=O` (centres undefined) was run?
**A.** 104% (inactive)

**Q.** With `O=C(OC[C@H]1O[C@H](OC(=O)c2cc(O)c(O)c(OC(=O)c3cc(O)c(O)c(O)c3)c2)[C@H](OC(=O)c2cc(O)c(O)c(OC(=O)c3cc(O)c(O)c(O)c3)c2)[C@@H](OC(=O)c2cc(O)c(O)c(OC(=O)c3cc(O)c(O)c(O)c3)c2)[C@@H]1OC(=O)c1cc(O)c(O)c(OC(=O)c2cc(O)c(O)c(O)c2)c1)c1cc(O)c(O)c(OC(=O)c2cc(O)c(O)c(O)c2)c1` as the compound, how does the activity remaining read?
**A.** 100% (inactive)

**Q.** With `NS(=O)(=O)c1cc2c(cc1C(F)(F)F)NC(Cc1ccccc1)NS2(=O)=O` (centres undefined) as the compound, how does the activity remaining read?
**A.** 98.7% (inactive)

**Q.** How did the activity remaining turn out when `O=c1oc2cc(O)ccc2s1` was run?
**A.** 110% (inactive)

**Q.** Which activity remaining does the source give for `COc1cccc2c1CCC1CC(=O)CC[C@]21C` (some centres undefined) here?
**A.** 119% (inactive)

**Q.** `C[C@H]1CC2C([C@@H](O)C[C@@]3(C)C2CC[C@]3(O)C(=O)COC(=O)CCC(=O)O)[C@@]2(C)C=CC(=O)C=C12` (some centres undefined) was tested. Which activity remaining did it give?
**A.** 91.3% (inactive)

**Q.** Which activity remaining does the source give for `O=C(O)CCC(=O)c1ccc(-c2ccccc2)cc1` here?
**A.** 115% (inactive)

**Q.** Which activity remaining does the source give for `C1CCC(C(CC2CCCCN2)C2CCCCC2)CC1` (centres undefined) here?
**A.** 103% (inactive)

**Q.** How did the activity remaining turn out when `C[C@H]1C(=O)CCC2[C@]3(C)CC[C@@]4(C)C5CC(C)(C)CC[C@]5(C)CC[C@]4(C)C3CC[C@@]21C` (some centres undefined) was run?
**A.** 105% (inactive)

**Q.** `OC1=Cc2c(O)cc(O)cc2OC1(O)c1ccc(O)c(O)c1` (centres undefined) was tested. Which activity remaining did it give?
**A.** 81.3% (inactive)

**Q.** For `COc1cc2ccc(=O)oc2c(OC)c1OC`, which activity remaining is on record?
**A.** 124% (inactive)

**Q.** With `CC(C)=CCCC1(C)C=Cc2c(O)c3c(c(CC=C(C)C)c2O1)OC12C(=CCCC1C(C)(C)O[C@@]2(C/C=C(\C)C(=O)O)C(=O)O)C3=O` (some centres undefined) as the compound, how does the activity remaining read?
**A.** 116% (inactive)

**Q.** With `CC1(C)S[C@@H]2C(N3C(=O)[C@@H](c4ccccc4)NC3(C)C)C(=O)N2[C@H]1C(=O)O` (some centres undefined) as the compound, how does the activity remaining read?
**A.** 108% (inactive)

**Q.** With `COC(=O)C1=CO[C@@H](C)[C@@H]2CN3CC[C@@]4(C(=O)Nc5ccccc54)[C@@H]3CC12` (some centres undefined) as the compound, how does the activity remaining read?
**A.** 107% (inactive)

**Q.** How did the activity remaining turn out when `O=C(CC(=O)c1ccccc1)c1ccccc1` was run?
**A.** 101% (inactive)

**Q.** How did the activity remaining turn out when `CC1(C)C(=O)CC[C@@]2(C)C1C[C@@H](O)[C@@]1(C)C3=CC(=O)O[C@@H](c4ccoc4)[C@]3(C)CCC21` (some centres undefined) was run?
**A.** 111% (inactive)

**Q.** `CC(=O)O[C@@H]1c2c(ccc3ccc(=O)oc23)OC(C)(C)[C@@H]1OC(=O)CC(C)C` was tested. Which activity remaining did it give?
**A.** 103% (inactive)

**Q.** With `CC(=O)N[C@@H](CC(C)C)C(=O)O` as the compound, how does the activity remaining read?
**A.** 93.2% (inactive)

**Q.** Which activity remaining does the source give for `CC(C)C(C)/C=C/C(C)[C@H]1CCC2C3=CCC4CC(=O)CC[C@]4(C)C3CC[C@@]21C` (some centres undefined) here?
**A.** 92.7% (inactive)

**Q.** With `CS(=O)(=O)CCCCN=C=S` as the compound, how does the activity remaining read?
**A.** 101% (inactive)

**Q.** Which activity remaining does the source give for `CN[C@@H]1C(O)[C@@H](O[C@@H]2[C@@H](O)[C@H](O[C@H]3OC(CN)=CC[C@H]3N)[C@@H](N)C[C@H]2N)OC[C@]1(C)O` (some centres undefined) here?
**A.** 96.1% (inactive)

**Q.** Which activity remaining does the source give for `Cc1c(C)c2c(c(C)c1O)CCC(C)(COc1ccc(CC3SC(=O)NC3=O)cc1)O2` (centres undefined) here?
**A.** 117% (inactive)

**Q.** With `COc1ccc2c(c1OC)C(=O)O[C@H]2[C@H]1c2c(cc3c(c2OC)OCO3)CCN1C` as the compound, how does the activity remaining read?
**A.** 116% (inactive)

**Q.** For `O=c1c(O)cc([C@H]2Oc3cc(O)cc(O)c3C[C@H]2O)cc2c([C@H]3Oc4cc(O)cc(O)c4C[C@@H]3O)cc(O)c(O)c12`, which activity remaining is on record?
**A.** 104% (inactive)

**Q.** Which activity remaining does the source give for `CCN1CCN(c2cc3c(cc2F)c(=O)c(C(=O)O)cn3C2CC2)CC1` here?
**A.** 100% (inactive)

**Q.** How did the activity remaining turn out when `COc1cc(O)c(C(=O)/C=C/c2ccccc2)c(OC)c1` was run?
**A.** 119% (inactive)

**Q.** `COc1cccc2c1C(=O)c1c(O)c3c(c(O)c1C2=O)C[C@@](O)(C(C)=O)C[C@@H]3O[C@H]1C[C@H](N)[C@H](O)[C@H](C)O1` was tested. Which activity remaining did it give?
**A.** 75.3% (inactive)

**Q.** Which activity remaining does the source give for `CCCCC(CC)CN1CN(CC(CC)CCCC)CC(C)(N)C1` (centres undefined) here?
**A.** 89.7% (inactive)

**Q.** Which activity remaining does the source give for `CC(=O)O[C@H]1CC[C@@]2(C)C(CC[C@]3(C)C2CC=C2C4CC(C)(C)CC[C@]4(C)CC[C@]23C)C1(C)C` (some centres undefined) here?
**A.** 102% (inactive)

**Q.** For `C=C1CCC2C(CC2(C)C)C(=O)CCC1O` (centres undefined), which activity remaining is on record?
**A.** 116% (inactive)

**Q.** `CCCCCCCC/C=C/CCCCCCCCOP(=O)([O-])OCC[N+](C)(C)C` was tested. Which activity remaining did it give?
**A.** 96.1% (inactive)

**Q.** How did the activity remaining turn out when `Cc1occc(=O)c1O` was run?
**A.** 102% (inactive)

**Q.** `OCC(O)C(O)C(O)CO` (centres undefined) was tested. Which activity remaining did it give?
**A.** 112% (inactive) and 92.5% (inactive)

**Q.** With `CC1=C(/C=C/C(C)=C/C=C/C(C)=C/C=C/C=C(C)/C=C/C=C(C)/C=C/C(=O)[C@]2(C)C[C@@H](O)CC2(C)C)C(C)(C)C[C@H](O)C1` as the compound, how does the activity remaining read?
**A.** 108% (inactive)

**Q.** For `COc1ccc([C@H]2COc3c(ccc(O)c3OC)C2)c(OC)c1O`, which activity remaining is on record?
**A.** 89.5% (inactive)
